The nature of the assay: InCell qHTS Assay for Inhibitors of the mTORC1 Signaling Pathway in MEF (Tsc2-/-, p53-/-) Cells: Hit Validation.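 Note: phospho-S6 Ser235/236 signal normalized to propidium iodide cell count per well; nearly all actives have a fitted effect of over 75% in size.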 The conditions noted are these: phospho-rpS6 immunofluorescence, 24 h; activity change, negative = inhibition: at 38.3 µM (top of the series). For orientation: qHTS replaces the single test concentration by a dilution series.

SMILES strings stand for the structures. Inconclusive results are not listed. Calls of active or inactive are those of the source. Calls come from the whole dose curve; as a rule, active = well fitted inhibition curve with a large enough effect; inconclusive = small, poorly fitted or top-dose-only effect; inactive = no such curve, though single readings can be large or run the other way.
Potency is the fitted concentration of half-maximal effect.

On to `Cc1ccc(CNS(=O)(=O)c2cc(C(=O)Nc3cccc(C(F)(F)F)c3)ccc2F)cc1`, for which the activity change, negative = inhibition is -100%.

On to `COC(=O)c1ccccc1NC(=O)Cn1c(=O)n(-c2ccc(C)cc2)c(=O)c2ccccc21`, for which the activity change, negative = inhibition is -18.6%.

In the case of `CCS(=O)(=O)c1oc(-c2ccc(F)cc2)nc1S(=O)(=O)c1ccccc1`, the Potency was 0.736 µM (active).

With `CCCC1=Nc2cc(C(=O)NCc3ccccc3)ccc2Sc2ccccc21`, the activity change, negative = inhibition was -100%.

In the case of `CCCCN(CC)CCNC(=O)C1CCN(c2nnc(C)c3c(C)n(-c4ccc(C)cc4)nc23)CC1`, the activity change, negative = inhibition was -100%.

On to `CC1=Nc2cc(C(=O)NC(C)C)ccc2Sc2ccc(C)cc21`, for which the activity change, negative = inhibition was -100%.

As to `CCCCN(C)C(=O)CSc1c2c(nc3ccc(Cl)cc13)CCCC2`, the activity change, negative = inhibition was -100%.

For the compound `CCOC(=O)c1c(C)n(-c2ccccc2)c2ccc(OC(=O)c3ccccc3)cc12`, the activity change, negative = inhibition was -100%.

In the case of `CCOc1ccc(N(Cc2ccccc2)C(=O)c2nc(S(C)(=O)=O)ncc2Cl)cc1`, the Potency was 2.93 µM (active).

Regarding `CCS(=O)(=O)c1ncc(Cl)c(C(=O)N2CCN(c3ccc(OC)cc3)CC2)n1`, the Potency was 4.65 µM (active).

As to `Cc1ccc(NC(=O)Nc2cccs2)c(C)c1`, the activity change, negative = inhibition was -100%.

As for `Cc1ccccc1NC(=O)c1sc2nc3c(cc2c1N)CCCC3`, the activity change, negative = inhibition is -100%.

Consider `Cc1ccccc1Oc1nc2ccccn2c(=O)c1/C=C(\C#N)c1nc2ccccc2[nH]1`, for which the activity change, negative = inhibition is -100%.

For the compound `Cc1ccc(-c2cc(C(=O)N3CCN(c4ccccc4)CC3)c3ccccc3n2)cc1C`, the activity change, negative = inhibition is -100%.

Consider `Cc1ccccc1OCc1ccc(-c2nc(C#N)c(NCCCN(C)C)o2)o1`, for which the activity change, negative = inhibition is -100%.

For `CCOc1ccc(S(=O)(=O)N(C(=O)c2ccncc2)c2ccc3oc(C)c(C(=O)OC)c3c2)cc1`, the activity change, negative = inhibition was -100%.

On to `Cc1ccc(C)c(NC(=O)Nc2cc3c(cc2N2CCCCC2)n(C)c(=O)n3C)c1`, for which the activity change, negative = inhibition is -100%.

`COc1ccc(N(Cc2ccccc2)C(=O)c2nc(S(C)(=O)=O)ncc2Cl)cc1`: the Potency is 3.69 µM (active).

For `CC1CCN(S(=O)(=O)c2ccc3nc(Nc4cccc(C(F)(F)F)c4)ccc3c2)CC1`, the activity change, negative = inhibition was -100%.

`O=C(CCn1cnc2onc(-c3ccc(F)cc3)c2c1=O)Nc1ccc(F)c(Cl)c1`: the activity change, negative = inhibition is -100%.

Consider `COc1cccc(-c2nc(S(=O)(=O)c3ccc(Cl)cc3)c(NCc3ccccc3)o2)c1`, for which the activity change, negative = inhibition is -100%.
